# Data taken from the supplement of paper PMC10849652.
# Of roughly 7,900 targets only a part is listed; those with a hit were picked by preference. About 0.6% of all pairs of compound and target were hits. Values without a mark were called inactive.
# Experiments:
# Assay in all cases: log2 fold change, soluble protein after heating vs DMSO (PISA); higher = thermal stabilisation; K562 cells, 10 uM, 30 min; active = over 0.2 and 3.5 SD of the protein, either way, in both replicates (recomputed)
# [1] = compound: CC1=C(C=C(C=C1)NC(=O)C2=CC(=CC=C2)C(C)(C)C#N)NC3=CC4=C(C=C3)N=CN(C4=O)C
# Outline: (§1)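 K562 cells at 2×10^6 cells/mL were exposed to 10 μM compound for 30 min, then aliquots were heated for 3 min across 48°C-58°C, pooled, and extracted in PBS containing 0.5% NP-40 at 4°C. The supernatant after 21,000xg for 90 min was taken as soluble protein and measured by TMTpro 16plex LC-MS/MS with channel sums equalised. Thermal stability is reported relative to control samples, with values from duplicates. Fold changes are given on a log2 scale.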
# [2] = compound: CC1=C(C=C(C=C1)NC(=O)C2=CC(=CC=C2)N(C)C)NC(=O)C3=CC=C(C=C3)O
# Outline: as §1
# [3] = compound: CC1=CC=C(C=C1)SC2=C3C=C(SC3=CN=C2)C(=O)N
# Outline: as §1
# [4] = compound: CC1=NC(=CC=C1)C2=C(N=C(N2)C(C)(C)C)C3=CC4=NC=CN=C4C=C3
# Outline: as §1
# Nexturastat A = compound: CCCCN(Cc1ccc(C(=O)NO)cc1)C(=O)Nc1ccccc1 [Nexturastat A]
# Outline: as §1
# vemurafenib = compound: CCCS(=O)(=O)Nc1ccc(F)c(C(=O)c2c[nH]c3ncc(-c4ccc(Cl)cc4)cc23)c1F [vemurafenib]
# Outline: as §1
# [5] = compound: CCCS(=O)(=O)Nc1ccc(F)c(C(=O)c2c[nH]c3ncc(Cl)cc23)c1F
# Outline: as §1
# [6] = compound: CCCc1cc(C)[nH]c(=O)c1CNC(=O)c1cc(-c2ccnc(N3CCN(C)CC3)c2)cc2c1cnn2C(C)C
# Outline: as §1
# givinostat = compound: CCN(CC)Cc1ccc2cc(COC(=O)Nc3ccc(C(=O)NO)cc3)ccc2c1 [givinostat]
# Outline: as §1
# barasertib = compound: CCN(CCCOc1ccc2c(Nc3cc(CC(=O)Nc4cccc(F)c4)[nH]n3)ncnc2c1)CCOP(=O)(O)O [barasertib]
# Outline: as §1
# [7] = compound: CC[C@@H]1C(=O)N(C)c2cnc(Nc3ccc(C(=O)NC4CCN(C)CC4)cc3OC)nc2N1C1CCCC1
# Outline: as §1
# volasertib = compound: CC[C@@H]1C(=O)N(C)c2cnc(Nc3ccc(C(=O)N[C@H]4CC[C@H](N5CCN(CC6CC6)CC5)CC4)cc3OC)nc2N1C(C)C [volasertib]
# Outline: as §1
# [8] = compound: CC[C@H](C)N1C=C(C2=C(C=C(C=C21)C3=CN=C(C=C3)N4CCNCC4)C(=O)NCC5=C(C=C(NC5=O)C)C)C
# Outline: as §1
# epoxomicin = compound: CC[C@H](C)[C@@H](C(=O)N[C@@H]([C@@H](C)O)C(=O)N[C@@H](CC(C)C)C(=O)[C@]1(CO1)C)NC(=O)[C@H]([C@@H](C)CC)N(C)C(=O)C [epoxomicin]
# Outline: as §1
# [9] = compound: CCn1c(C(=O)N(C2CC2)C2CC2)cc2c3c(ncn3C)c(Nc3cc(C)n(C)n3)nc21
# Outline: as §1
# [10] = compound: CCn1cc(-c2ccnc3[nH]c(-c4cccc(CN(C)C)c4)cc23)c(-c2ccc(NC(=O)N(C)C)cc2)n1
# Outline: as §1
# [11] = compound: CN(C)CC(=O)Nc1ccc2[nH]c(=O)c3ccccc3c2c1
# Outline: as §1
# rosiglitazone = compound: CN(CCOC1=CC=C(C=C1)C[C@H]2C(=O)NC(=O)S2)C3=CC=CC=N3 (racemic) [rosiglitazone]
# Outline: as §1
# [12] = compound: CN1C2=C(C3=C1C(=O)N(N=C3)CC4=CC(=CC=C4)N)SC(=C2)S(=O)C
# Outline: as §1
# [13] = compound: CN1CCC(CNc2ccc3ncc(-c4cccc(OC(F)(F)F)c4)n3n2)CC1
# Outline: as §1
# UniProt P28072, sequence (P28072 whole entry, looked up): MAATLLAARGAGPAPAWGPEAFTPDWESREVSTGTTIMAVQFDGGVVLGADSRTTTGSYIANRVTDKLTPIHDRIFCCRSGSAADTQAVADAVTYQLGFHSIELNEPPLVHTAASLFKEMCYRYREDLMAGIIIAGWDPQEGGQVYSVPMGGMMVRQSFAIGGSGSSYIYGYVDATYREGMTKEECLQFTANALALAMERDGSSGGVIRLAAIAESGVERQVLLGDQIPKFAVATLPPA
# UniProt Q29RF7, sequence (Q29RF7 whole entry, looked up): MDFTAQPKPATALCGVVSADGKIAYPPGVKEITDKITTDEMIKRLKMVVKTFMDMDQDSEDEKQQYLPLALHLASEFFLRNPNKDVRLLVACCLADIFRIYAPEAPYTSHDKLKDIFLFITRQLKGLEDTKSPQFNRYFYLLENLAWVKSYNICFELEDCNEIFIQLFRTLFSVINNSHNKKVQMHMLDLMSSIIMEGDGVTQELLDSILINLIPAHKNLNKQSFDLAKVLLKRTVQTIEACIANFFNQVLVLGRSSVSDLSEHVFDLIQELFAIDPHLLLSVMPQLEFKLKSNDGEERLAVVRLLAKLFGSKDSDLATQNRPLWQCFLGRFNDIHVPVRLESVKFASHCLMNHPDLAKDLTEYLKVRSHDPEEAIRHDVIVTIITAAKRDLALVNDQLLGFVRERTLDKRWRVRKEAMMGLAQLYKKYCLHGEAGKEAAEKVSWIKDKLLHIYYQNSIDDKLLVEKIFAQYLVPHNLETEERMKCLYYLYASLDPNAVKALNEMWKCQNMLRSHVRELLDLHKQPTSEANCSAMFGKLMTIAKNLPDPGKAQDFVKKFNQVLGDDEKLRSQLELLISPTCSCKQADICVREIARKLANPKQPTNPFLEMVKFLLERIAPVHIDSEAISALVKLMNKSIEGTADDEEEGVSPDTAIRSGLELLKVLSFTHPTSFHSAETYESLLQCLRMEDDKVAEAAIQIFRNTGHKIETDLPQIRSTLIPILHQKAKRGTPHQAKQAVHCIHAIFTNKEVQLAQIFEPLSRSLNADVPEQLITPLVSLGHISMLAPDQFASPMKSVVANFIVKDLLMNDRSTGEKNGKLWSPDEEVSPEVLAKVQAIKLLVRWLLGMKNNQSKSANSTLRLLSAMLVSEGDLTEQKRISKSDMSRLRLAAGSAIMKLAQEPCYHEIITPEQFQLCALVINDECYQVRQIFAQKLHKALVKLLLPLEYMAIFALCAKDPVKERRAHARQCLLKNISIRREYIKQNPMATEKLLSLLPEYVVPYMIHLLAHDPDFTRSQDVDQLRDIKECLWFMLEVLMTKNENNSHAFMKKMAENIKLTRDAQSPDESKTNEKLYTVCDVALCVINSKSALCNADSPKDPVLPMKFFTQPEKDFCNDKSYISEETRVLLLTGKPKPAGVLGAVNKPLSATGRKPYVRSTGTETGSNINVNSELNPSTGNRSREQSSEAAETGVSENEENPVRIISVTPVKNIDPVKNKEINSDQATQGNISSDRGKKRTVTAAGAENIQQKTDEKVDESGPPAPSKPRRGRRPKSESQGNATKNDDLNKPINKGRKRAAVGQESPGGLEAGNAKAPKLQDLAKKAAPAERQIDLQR
# UniProt O00231, sequence (O00231 whole entry, looked up): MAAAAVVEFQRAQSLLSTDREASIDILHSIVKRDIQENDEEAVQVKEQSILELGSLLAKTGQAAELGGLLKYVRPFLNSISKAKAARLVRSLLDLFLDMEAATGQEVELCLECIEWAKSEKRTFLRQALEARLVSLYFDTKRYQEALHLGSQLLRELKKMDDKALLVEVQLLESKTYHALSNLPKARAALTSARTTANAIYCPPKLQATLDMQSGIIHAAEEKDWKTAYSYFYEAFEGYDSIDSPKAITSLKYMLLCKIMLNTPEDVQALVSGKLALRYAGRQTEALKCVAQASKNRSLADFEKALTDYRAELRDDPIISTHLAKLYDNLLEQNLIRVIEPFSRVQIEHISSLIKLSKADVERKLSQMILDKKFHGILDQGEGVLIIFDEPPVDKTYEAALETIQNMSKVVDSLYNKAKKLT
# UniProt Q9NW08, sequence (Q9NW08 whole entry, looked up): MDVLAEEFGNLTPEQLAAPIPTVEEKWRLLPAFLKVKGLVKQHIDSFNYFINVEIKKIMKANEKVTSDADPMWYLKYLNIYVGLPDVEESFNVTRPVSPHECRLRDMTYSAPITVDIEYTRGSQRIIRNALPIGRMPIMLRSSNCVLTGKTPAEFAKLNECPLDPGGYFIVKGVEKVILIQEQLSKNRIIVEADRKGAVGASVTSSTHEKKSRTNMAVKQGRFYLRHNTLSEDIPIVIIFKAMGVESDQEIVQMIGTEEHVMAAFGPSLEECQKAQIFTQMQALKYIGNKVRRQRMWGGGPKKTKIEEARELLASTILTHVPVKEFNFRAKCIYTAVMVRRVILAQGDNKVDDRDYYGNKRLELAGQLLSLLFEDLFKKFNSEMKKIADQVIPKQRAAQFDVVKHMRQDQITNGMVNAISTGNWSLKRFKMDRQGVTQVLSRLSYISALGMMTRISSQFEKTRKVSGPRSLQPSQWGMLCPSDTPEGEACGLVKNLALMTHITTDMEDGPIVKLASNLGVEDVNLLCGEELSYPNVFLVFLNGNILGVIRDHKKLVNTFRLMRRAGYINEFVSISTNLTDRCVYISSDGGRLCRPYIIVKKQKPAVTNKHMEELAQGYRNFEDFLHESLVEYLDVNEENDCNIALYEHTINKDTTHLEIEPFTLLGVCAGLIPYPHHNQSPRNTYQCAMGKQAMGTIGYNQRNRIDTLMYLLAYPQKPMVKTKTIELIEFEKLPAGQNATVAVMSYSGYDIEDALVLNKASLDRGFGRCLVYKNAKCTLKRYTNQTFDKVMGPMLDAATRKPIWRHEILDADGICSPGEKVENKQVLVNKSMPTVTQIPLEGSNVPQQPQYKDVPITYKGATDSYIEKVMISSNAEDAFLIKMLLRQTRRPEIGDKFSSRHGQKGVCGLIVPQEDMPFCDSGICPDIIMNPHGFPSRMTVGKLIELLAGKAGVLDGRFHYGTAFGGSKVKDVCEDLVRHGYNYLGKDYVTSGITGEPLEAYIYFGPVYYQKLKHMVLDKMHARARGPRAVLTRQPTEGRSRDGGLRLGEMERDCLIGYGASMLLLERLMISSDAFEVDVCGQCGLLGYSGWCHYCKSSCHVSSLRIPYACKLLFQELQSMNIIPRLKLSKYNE
# UniProt Q6L8Q7, sequence (Q6L8Q7 whole entry, looked up): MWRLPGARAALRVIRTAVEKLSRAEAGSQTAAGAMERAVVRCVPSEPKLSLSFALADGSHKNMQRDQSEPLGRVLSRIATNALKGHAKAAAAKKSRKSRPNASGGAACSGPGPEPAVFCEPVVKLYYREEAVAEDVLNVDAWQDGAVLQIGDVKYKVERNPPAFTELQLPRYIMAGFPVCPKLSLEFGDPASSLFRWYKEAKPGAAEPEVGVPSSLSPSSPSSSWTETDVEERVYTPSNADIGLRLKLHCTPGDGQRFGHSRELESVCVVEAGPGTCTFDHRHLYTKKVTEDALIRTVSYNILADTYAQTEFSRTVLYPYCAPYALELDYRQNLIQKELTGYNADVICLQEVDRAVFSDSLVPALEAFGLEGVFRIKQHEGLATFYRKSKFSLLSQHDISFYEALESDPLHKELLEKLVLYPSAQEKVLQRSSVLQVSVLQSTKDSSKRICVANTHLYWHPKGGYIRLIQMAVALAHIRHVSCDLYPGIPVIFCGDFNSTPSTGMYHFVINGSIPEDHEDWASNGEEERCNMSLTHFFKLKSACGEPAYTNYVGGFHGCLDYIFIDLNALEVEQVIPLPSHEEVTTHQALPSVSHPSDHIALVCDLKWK
# UniProt O14974, sequence (O14974 whole entry, looked up): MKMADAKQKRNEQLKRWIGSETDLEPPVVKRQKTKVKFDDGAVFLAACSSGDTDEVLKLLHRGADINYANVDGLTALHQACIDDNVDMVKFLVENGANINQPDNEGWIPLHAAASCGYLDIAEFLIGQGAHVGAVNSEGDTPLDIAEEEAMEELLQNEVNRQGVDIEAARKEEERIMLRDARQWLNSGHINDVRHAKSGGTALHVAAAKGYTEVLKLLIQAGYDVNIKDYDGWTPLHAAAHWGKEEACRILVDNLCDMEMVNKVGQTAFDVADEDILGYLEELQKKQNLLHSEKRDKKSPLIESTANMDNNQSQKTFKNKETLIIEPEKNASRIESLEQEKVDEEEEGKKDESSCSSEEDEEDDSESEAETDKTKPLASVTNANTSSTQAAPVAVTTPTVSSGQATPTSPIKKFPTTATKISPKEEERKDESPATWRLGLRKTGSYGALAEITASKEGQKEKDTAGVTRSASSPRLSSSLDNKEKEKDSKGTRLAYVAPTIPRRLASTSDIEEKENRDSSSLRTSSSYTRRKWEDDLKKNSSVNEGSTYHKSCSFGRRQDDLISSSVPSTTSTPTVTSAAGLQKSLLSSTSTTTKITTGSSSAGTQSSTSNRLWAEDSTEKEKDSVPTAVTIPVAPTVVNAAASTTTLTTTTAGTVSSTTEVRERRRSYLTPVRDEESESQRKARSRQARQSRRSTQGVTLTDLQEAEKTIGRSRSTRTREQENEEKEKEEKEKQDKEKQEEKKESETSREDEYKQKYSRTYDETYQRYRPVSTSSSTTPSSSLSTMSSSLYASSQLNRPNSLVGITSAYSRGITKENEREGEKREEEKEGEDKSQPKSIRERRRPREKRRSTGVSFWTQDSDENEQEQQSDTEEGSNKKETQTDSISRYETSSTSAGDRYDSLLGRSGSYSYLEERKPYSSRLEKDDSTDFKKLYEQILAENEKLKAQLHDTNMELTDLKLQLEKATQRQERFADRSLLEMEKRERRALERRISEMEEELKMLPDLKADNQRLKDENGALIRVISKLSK
# UniProt O96011, sequence (O96011 whole entry, looked up, change not shown): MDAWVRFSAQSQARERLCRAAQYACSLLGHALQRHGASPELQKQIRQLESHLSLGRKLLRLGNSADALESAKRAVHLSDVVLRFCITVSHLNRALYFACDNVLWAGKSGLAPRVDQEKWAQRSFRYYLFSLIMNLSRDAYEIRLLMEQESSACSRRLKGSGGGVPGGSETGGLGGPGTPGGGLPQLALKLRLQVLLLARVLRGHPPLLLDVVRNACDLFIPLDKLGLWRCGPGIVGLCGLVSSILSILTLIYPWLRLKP
Target,log2 fold change [1],log2 fold change [2],log2 fold change [3],log2 fold change [4],log2 fold change (Nexturastat A),log2 fold change (vemurafenib),log2 fold change [5],log2 fold change [6],log2 fold change (givinostat),log2 fold change (barasertib),log2 fold change [7],log2 fold change (volasertib),log2 fold change [8],log2 fold change (epoxomicin),log2 fold change [9],log2 fold change [10],log2 fold change [11],log2 fold change (rosiglitazone),log2 fold change [12],log2 fold change [13]
POLR3B (UniProt Q9NW08),0.024,-0.062,-0.008,0.022,0.026,0.003,0.172,0.063,0.138,0.114,0.029,-0.44,0.134,0.07,-0.069,-0.028,0.075,0.035,0.105,-0.058
PRPSAP2 (UniProt O60256),-0.141,-0.002,-0.021,-0.07,-0.083,-0.022,-0.019,-0.026,-0.034,-0.005,0.07,0.056,-0.043,-0.008,-0.013,-0.088,-0.02,0.008,-0.041,0.159
PRPF38B (UniProt Q5VTL8),-0.001,0.001,-0.012,0.015,-0.011,0.043,0.042,-0.006,0.007,0.012,-0.152,-0.231,0.015,-0.002,-0.012,-0.02,-0.01,0.009,0.018,-0.073
QRSL1 (UniProt Q9H0R6),-0.001,-0.079,0.018,0.041,-0.09,0.086,0.061,0.093,0.033,0.044,0.044,-0.167,0.069,0.027,-0.003,-0.029,0.023,0.055,-0.053,-0.095
PPP1R12A (UniProt O14974),-0.012,-0.036,0.046,0.045,0.001,0.015,0.073,-0.032,0.048,0.066,-0.136,-0.468 (active),0.066,0.067,-0.028,-0.229,0,0.059,-0.016,-0.536 (active)
PDS5A (UniProt Q29RF7),0.093,-0.109,0.012,0.12,0.057,0.143,0.294,0,0.208,0.275,-0.213,-0.447,0.137,0.29,-0.086,0.012,-0.107,0.246,0.042,-0.203
PDE12 (UniProt Q6L8Q7),0.049,0.006,0.024,0.026,-0.064,-0.006,0.03,-0.01,-0.027,0.014,-0.035,-0.056,-0.008,0.04,0.003,-0.038,0.026,0.028,-0.078,-0.014
PEX13 (UniProt Q92968),0.052,-0.101,0.033,-0.02,0.116,-0.033,0.033,-0.142,-0.034,0.044,-0.053,-0.049,-0.038,-0.009,0.076,0.047,0.019,0.021,0.02,-0.378
PDPK1 (UniProt O15530),-0.026,-0.055,0.019,-0.007,-0.12,0.03,0.003,-0.018,0.032,0.035,-0.136,-0.232,0.034,0.055,-0.035,-0.05,0.034,0.064,-0.008,-0.275
PSMD11 (UniProt O00231),0.048,-0.005,0.017,-0.006,0.124,-0.031,0.058,0.047,-0.027,-0.056,0.011,0.187,0.036,-0.262,-0.016,0,0,-0.016,0.018,0.053
PSMB6 (UniProt P28072),0.002,0.306,-0.036,-0.001,-0.019,-0.038,-0.062,-0.024,-0.025,-0.04,0.029,0.195,-0.055,-0.241 (active),0.013,0.259,-0.019,-0.027,0.053,0.03
PEX11B (UniProt O96011),0.06,-0.039,0.321,-0.008,-0.076,0.08,0,0.029,0.008,-0.002,0.071,-0.018,-0.038,-0.013,0.006,0.04,0.064,0.007,-0.085,0.239
POLR2D (UniProt O15514),-0.022,-0.005,0.002,0.004,0.027,0.046,-0.006,-0.014,-0.267,-0.031,0.206,0.135,-0.017,0.17,0.11,0.043,-0.02,-0.02,-0.101,0.056
PTPA (UniProt Q15257),0.001,-0.01,0.004,0.014,-0.006,0.044,-0.017,-0.046,-0.005,-0.007,-0.007,0.004,-0.012,0.051,-0.017,-0.06,-0.002,0.008,-0.072,-0.009
POGLUT1 (UniProt Q8NBL1),-0.063,-0.027,-0.081,-0.024,-0.025,-0.139,-0.034,0.043,0.052,-0.022,0.007,-0.054,0.013,0.012,-0.051,0.089,-0.083,-0.019,0.039,0.26 (active)
POLD3 (UniProt Q15054),-0.131,-0.055,0.03,0.007,-0.115,0.082,0.049,0.065,0.018,0.006,-0.147,-0.101,0.008,0.126,-0.071,-0.037,0.067,0.513,0.051,-0.118
